Experimental findings from PubChem BioAssay (NCATS) are described below.

Records with an inconclusive call do not appear. Entries that show only a call come without a potency. Values without a mark were called inactive. Calls of active or inactive are those of the source. Unless noted, the call rests on the fitted dose curve; in most records, active means well fitted curve in the direction sought with a large enough effect; inconclusive means small, poorly fitted or top-dose-only effect, or another doubt; inactive means no such curve, though single readings can be large; an effect the other way counts as inactive or inconclusive.

Experiment [1] addresses Calcium and integrin-binding protein 1 (Homo sapiens) (UniProt Q99828). In words: Validation qHTS for Identification of Calcium Integrin Binding protein 1 (CIB1) Competitor (AID 1508618). The gist of the method: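 Fluorescence polarization with 1 uM CIB1-GST and 100 nM FITC-alphaIIb peptide in HEPES pH 7.4, NaCl, 5 mM CaCl2, Tween20. Compounds at up to 114 uM final, preincubated with protein 15 min; read after 15 min more at RT.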
Background: Quantitative high-throughput screening tests each substance at several concentrations.

Experiment [2] has the same target. The experiment in a line: Primary qHTS for Identification of Calcium Integrin Binding Protein 1 (CIB1) Competitor (AID 1508620).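 Further: GST tagged CIB1 binding a fluorescein labelled alphaIIb integrin peptide tracer; top concentration of the series differs between compounds.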 The gist of the method: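 CIB1-GST (1 uM final) and compound incubated 15 min at room temperature before adding FITC-alphaIIb peptide tracer (100 nM final). Competition for binding read by fluorescence polarization (ex 480, em 540) after another 15 min at room temperature.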

Experiment [3] can be described thus: Primary qHTS for small molecule stabilizers of the endoplasmic reticulum resident proteome: Secreted ER Calcium Modulated Protein (SERCaMP) assay (AID 1508630). Further: potency means the concentration at half of the fitted maximal effect. The gist of the method:
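GLuc-SERCaMP-expressing SH-SY5Y cells, pretreated 16 h with compound, are challenged with thapsigargin to empty ER calcium stores; after 4 h, coelenterazine is added directly to the medium and luminescence is imaged.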

The target of experiment [4] is Cytochrome P450 2D6 (Homo sapiens) (UniProt P10635). The experiment in a line: Cytochrome P450 family 2 subfamily D member 6 (CYP2D6) small molecule antagonists: luciferase biochemical (cell-free) qHTS assay (AID 1645840; active means well fitted curve in the direction sought with a large enough effect in the repeat runs; an effect the other way counts as inactive or inconclusive; further: potency means the concentration at half of the fitted maximal effect; nearly all actives have a fitted effect of over 55% in size). The gist of the method: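 P450-Glo luminescent screen: recombinant CYP2D6 enzyme–proluciferin substrate mix preincubated with compound 10 min at room temperature, then NADPH regeneration added for 1 h at room temperature. Detection reagent added for 20 min; luciferin light read as relative luminescence units.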
Cytochrome P450 2D6 (Homo sapiens), sequence (P10635 whole entry, looked up): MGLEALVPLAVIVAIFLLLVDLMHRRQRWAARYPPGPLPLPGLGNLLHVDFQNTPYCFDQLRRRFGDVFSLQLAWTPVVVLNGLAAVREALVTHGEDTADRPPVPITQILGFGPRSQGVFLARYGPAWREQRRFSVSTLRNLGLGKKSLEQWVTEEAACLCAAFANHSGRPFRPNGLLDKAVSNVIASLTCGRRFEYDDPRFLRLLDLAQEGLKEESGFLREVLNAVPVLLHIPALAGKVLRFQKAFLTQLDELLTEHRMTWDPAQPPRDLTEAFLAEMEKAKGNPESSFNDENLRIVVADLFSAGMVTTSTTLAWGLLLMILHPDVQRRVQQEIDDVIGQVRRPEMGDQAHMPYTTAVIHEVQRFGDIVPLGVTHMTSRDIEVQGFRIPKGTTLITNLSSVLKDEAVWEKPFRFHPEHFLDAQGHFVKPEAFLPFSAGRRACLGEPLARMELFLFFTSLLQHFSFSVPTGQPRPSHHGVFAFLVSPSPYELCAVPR

The target of experiment [5] is Cytochrome P450 2C9 (Homo sapiens) (UniProt P11712). The experiment in a line: Cytochrome P450 family 2 subfamily C member 9 (CYP2C9) small molecule antagonists: luciferase biochemical (cell-free) qHTS assay (AID 1645842; active means well fitted curve in the direction sought with a large enough effect in the repeat runs; an effect the other way counts as inactive or inconclusive; further: potency means the concentration at half of the fitted maximal effect; nearly all actives have a fitted effect of over 55% in size). The gist of the method: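 Luminescence, after 20 min with luciferin detection reagent, reflected CYP2C9 turnover during a 1 h NADPH-driven reaction at 37C. Enzyme-substrate mix contained 0.4% bovine serum albumin and was preincubated with compound 10 min at room temperature.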
Cytochrome P450 2C9 (Homo sapiens), sequence (P11712 whole entry, looked up): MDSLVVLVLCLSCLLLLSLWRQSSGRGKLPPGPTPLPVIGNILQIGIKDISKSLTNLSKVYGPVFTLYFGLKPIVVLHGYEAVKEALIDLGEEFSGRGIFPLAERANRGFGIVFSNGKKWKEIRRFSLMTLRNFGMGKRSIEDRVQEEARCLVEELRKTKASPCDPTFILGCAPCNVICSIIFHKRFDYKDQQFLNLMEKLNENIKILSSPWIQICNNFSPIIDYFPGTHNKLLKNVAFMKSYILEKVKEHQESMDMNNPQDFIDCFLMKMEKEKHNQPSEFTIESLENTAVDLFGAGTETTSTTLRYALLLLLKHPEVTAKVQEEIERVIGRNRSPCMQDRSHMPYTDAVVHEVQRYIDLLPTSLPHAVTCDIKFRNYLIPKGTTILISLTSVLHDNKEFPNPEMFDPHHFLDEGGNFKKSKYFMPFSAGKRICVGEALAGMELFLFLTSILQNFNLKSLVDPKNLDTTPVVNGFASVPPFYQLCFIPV

Experiment [6] can be described thus: A High-Content qHTS Against Drug Library for the Identification of Small Molecules that Inhibit DYT1 Early Onset Primary Dystonia-Associated Cell Pathology (AID 1645839; calls by dose curve; further: series mostly up to about 46 µM). The gist of the method:
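In this high-content image screen, delE TorsinA mislocalization in inducible Flp-In 293 cells is scored as %pathology, with cell count serving as the counterscreen. Compound exposure lasts 48 h under tetracycline induction in reduced-serum medium.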

In experiment [7] the target is Cytochrome P450 3A4 (Homo sapiens) (UniProt P08684). The experiment in a line: Cytochrome P450 family 3 subfamily A member 4 (CYP3A4) small molecule antagonists: luciferase qHTS assay (AID 1645841; active means well fitted curve in the direction sought with a large enough effect in the repeat runs; an effect the other way counts as inactive or inconclusive; further: nearly all actives have a fitted effect of over 45% in size; further: potency means the concentration at half of the fitted maximal effect). The gist of the method:
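Luminescent CYP3A4 activity readout: compounds plus enzyme-substrate mix 10 min at room temperature, reaction started with NADPH regenerating system for 1 h, stopped with detection reagent, read after 20 min. Ketoconazole served as control.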

Calcium and integrin-binding protein 1 (Homo sapiens), sequence (Q99828 whole entry, looked up): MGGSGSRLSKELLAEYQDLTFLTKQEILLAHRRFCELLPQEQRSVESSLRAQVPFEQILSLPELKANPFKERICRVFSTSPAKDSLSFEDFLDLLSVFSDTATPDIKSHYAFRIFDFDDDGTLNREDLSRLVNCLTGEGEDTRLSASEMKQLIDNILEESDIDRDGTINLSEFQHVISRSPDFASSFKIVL
Cytochrome P450 3A4 (Homo sapiens), sequence (P08684 whole entry, looked up): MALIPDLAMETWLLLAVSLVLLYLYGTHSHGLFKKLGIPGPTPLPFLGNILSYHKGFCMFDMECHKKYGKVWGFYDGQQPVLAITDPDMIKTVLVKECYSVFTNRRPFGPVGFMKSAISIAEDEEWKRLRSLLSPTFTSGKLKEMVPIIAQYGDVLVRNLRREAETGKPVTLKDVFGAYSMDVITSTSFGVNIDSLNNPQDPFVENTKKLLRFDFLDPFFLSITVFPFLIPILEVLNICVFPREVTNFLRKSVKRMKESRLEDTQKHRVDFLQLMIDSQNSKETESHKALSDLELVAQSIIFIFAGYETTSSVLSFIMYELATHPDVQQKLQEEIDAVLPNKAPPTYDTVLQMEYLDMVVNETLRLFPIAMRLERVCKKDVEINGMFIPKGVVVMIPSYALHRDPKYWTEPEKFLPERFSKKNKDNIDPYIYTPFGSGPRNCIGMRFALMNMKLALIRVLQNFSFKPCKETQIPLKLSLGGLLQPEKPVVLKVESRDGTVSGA

Consider `CC1=NN=C(c2ccc(N)cc2)c2cc3c(cc2C1)OCO3`, for which the outcome in experiment [1] and in experiment [2] was inactive. In experiment [3], the Potency entry is “inactive”. The Potency in experiment [4] was 19 µM (active); in experiment [5] it was 7.56 µM (active).
With `CC[C@@H](C(N)=O)N1CCCC1=O`, the outcome in experiment [1] and in experiment [2] was inactive.
For `Nc1c(Cl)c(Cl)c(Cl)c(Cl)c1Cl`, the Potency entry in experiment [6] was “inactive”.
On to `CCCCc1ccc(C(=O)O)nc1`, for which, in experiment [7], the Potency entry was “inactive”.
The same measure, in the same setting: as for `Nc1ccc(Cl)cc1N`, the figure is 7.96 µM (active).
As for `N#C[C@H](O[C@@H]1O[C@H](CO[C@@H]2O[C@H](CO)[C@H](O)[C@H](O)[C@H]2O)[C@H](O)[C@H](O)[C@H]1O)c1ccccc1`, the outcome in experiment [2] was inactive. In addition, in experiment [3], the Potency result is “inactive”.
`CC(C)[C@H]1C(=O)N[C@H](CO)Cc2c[nH]c3cccc(c23)N1C`: the outcome in experiment [2] was inactive. Further, in experiment [3], the Potency entry was “inactive”.
In the case of `C#CC1(O)CCC2C3CCC4=CC(=O)CCC4(C)C3CCC21C` (stereo not drawn), the outcome in experiment [2] was inactive. Moreover, the Potency result in experiment [3] is “inactive”.
With `CC=C(C)C(=O)N[C@@H](c1ccccc1)[C@@H](O)C(=O)O[C@H]1C[C@@]2(O)[C@@H](OC(=O)c3ccccc3)[C@@H]3[C@]4(OC(C)=O)CO[C@@H]4C[C@H](O)[C@@]3(C)C(=O)[C@H](OC(C)=O)C(=C1C)C2(C)C`, the result in experiment [2] was inactive. Also, the Potency entry in experiment [3] was “inactive”.
Regarding `CCCC[N+]1(C)[C@H]2CC(OC(=O)[C@H](CO)c3ccccc3)C[C@H]1[C@H]1O[C@H]12` (stereo partly drawn), in experiment [2], the outcome was inactive. Further, in experiment [3], the Potency result was “inactive”.
Take `CCC(=O)OC1CCC2C3CCC4=CC(=O)CC[C@@]4(C)C3CC[C@]12C` (stereo partly drawn): the result in experiment [2] was inactive. Besides, the Potency result in experiment [3] is “inactive”.
As to `C[C@]12CC[C@H]3[C@@H](CCC4=CC(=O)CC[C@@]43C)[C@H]1CC[C@H]2O`, the outcome in experiment [2] was inactive. Moreover, the Potency entry in experiment [3] was “inactive”.
Regarding `COc1cccc2c1[C@]13CCN(CC4CC4)[C@H](C2)[C@]1(OC)CCC(=O)C3`, the result in experiment [2] was inactive. The Potency entry in experiment [3] is “inactive”.
Regarding `C[C@]12CCC(=O)C(O)=C1CC[C@@H]1[C@H]3CCC(=O)[C@@]3(C)CC[C@@H]12`, the outcome in experiment [2] was inactive. For the same compound, in experiment [3], the Potency result was “inactive”.
In the case of `Cc1ccccc1-n1c(Cn2cnc3c(N)ncnc32)nc2cccc(C)c2c1=O`, the result in experiment [2] was inactive. Moreover, the Potency entry in experiment [3] was “inactive”.
With `O=S(=O)(CC1CS1)c1ccc(Oc2ccccc2)cc1` (stereo not drawn), in experiment [2], the result was inactive. The Potency entry in experiment [3] was “inactive”.
In the case of `CCCN1CCO[C@@H]2c3cc(O)ccc3OC[C@@H]21`, the outcome in experiment [2] was inactive. In addition, the Potency entry in experiment [3] was “inactive”.
For `COc1cc([C@@H]2c3cc4c(cc3[C@@H](O)C3COC(=O)C32)OCO4)cc(OC)c1O` (stereo partly drawn), the result in experiment [2] was inactive. Also, in experiment [3], the Potency result was “inactive”.
As for `O=C(Oc1ccc([N+](=O)[O-])cc1)N1CCC(C(O)(c2ccc3c(c2)OCO3)c2ccc3c(c2)OCO3)CC1`, the result in experiment [2] was inactive. The Potency entry in experiment [3] was “inactive”.
For `C#C[C@]1(O)C=C[C@@H]2[C@@H]3CCC4=CC(=O)CC[C@@H]4[C@H]3CC[C@@]21CC`, the outcome in experiment [2] was inactive. The Potency entry in experiment [3] was “inactive”.
Regarding `CN1[C@H]2CC(O)C[C@H]1[C@H]1O[C@H]12` (stereo partly drawn), the outcome in experiment [2] was inactive. The Potency result in experiment [3] is “inactive”.
As to `CC(=CCCC1=CCC(C2=CC(=O)OC2O)OC1O)CCC1=C(C)CCCC1(C)C` (stereo not drawn), in experiment [2], the outcome was inactive. In addition, the Potency result in experiment [3] is “inactive”.
For the compound `C=C[C@@H]1CN2CCC1C[C@@H]2[C@@H](O)c1ccnc2ccccc12` (stereo partly drawn), the result in experiment [2] was inactive. Besides, in experiment [3], the Potency result was “inactive”.
Consider `C[C@@H]1[C@H](O)[C@@H](C)C=CC=CCCC=CC=CC=CC=C[C@H](O[C@H]2O[C@@H](C)[C@H](O)[C@@H](N)[C@@H]2O)CC2O[C@](O)(C[C@@H](O)[C@H](O)CC[C@@H](O)C[C@@H](O)C[C@@H](O)CC(=O)O[C@H]1C)C[C@H](O)[C@H]2C(=O)O`, for which the result in experiment [2] was inactive. Further, the Potency entry in experiment [3] is “inactive”.
Consider `COc1cc2cc(c1Cl)N(C)C(=O)C[C@H](OC(=O)C(C)C)[C@]1(C)O[C@H]1[C@H](C)[C@@H]1C[C@@](O)(NC(=O)O1)[C@H](OC)C=CC=C(C)C2`, for which the result in experiment [2] was inactive. The Potency result in experiment [3] was “inactive”.
In the case of `CC(C)[C@]12O[C@@H]1[C@@H]1O[C@]13[C@]1(O[C@H]1C[C@@H]1C4=C(CC[C@@]13C)C(=O)OC4)[C@H]2O`, the outcome in experiment [2] was inactive. The Potency entry in experiment [3] is “inactive”.
For the compound `O=C1CCC[C@@H]2[C@H]3CCCN4CCC[C@@H](CN12)[C@@H]34`, the outcome in experiment [2] was inactive. Also, in experiment [3], the Potency result was “inactive”.
As to `Cc1c(N)nc([C@H](CC(N)=O)NC[C@@H](N)C(N)=O)nc1C(=O)N[C@H](C(=O)N[C@@H](C)[C@H](O)[C@@H](C)C(=O)N[C@@H](C(=O)NCCc1nc(-c2nc(C(=O)NCCC[S+](C)C)cs2)cs1)[C@@H](C)O)C(O[C@H]1O[C@H](CO)[C@H](O)[C@@H](O)[C@@H]1O[C@H]1O[C@H](CO)[C@@H](O)[C@H](OC(N)=O)[C@H]1O)c1cnc[nH]1` (stereo partly drawn), in experiment [2], the outcome was inactive. Moreover, in experiment [3], the Potency entry is “inactive”.
Regarding `CCN1C[C@]2(OC(=O)c3ccccc3NC(C)=O)CC[C@H](OC)[C@@]34[C@H]5CC6[C@@H](OC)C[C@](O)(C(C[C@@H]23)[C@@H]14)[C@@]5(O)[C@@H]6OC`, in experiment [2], the result was inactive. The Potency entry in experiment [3] is “inactive”.
Regarding `C[C@]12CC[C@H](O)CC1=CC[C@H]1[C@H]3CCC(=O)[C@@]3(C)CC[C@@H]12`, in experiment [2], the result was inactive. The Potency entry in experiment [3] is “inactive”.
For the compound `CC(=O)OCC1=C(C(=O)O)N2C(=O)[C@@H](N)[C@@H]2SC1`, in experiment [2], the result was inactive. For the same compound, the Potency entry in experiment [3] is “inactive”.
For the compound `COc1ccc2c(c1)[C@]13CCCCC1C(C2)N(C)CC3` (stereo partly drawn), the result in experiment [2] was inactive. For the same compound, the Potency in experiment [3] is 0.473 µM (active).
For `C[C@]12Cc3cn[nH]c3C[C@@H]1CC[C@@H]1[C@H]2CC[C@@]2(C)[C@H]1CC[C@]2(C)O` the same measures were “inactive” and “inactive”.
The corresponding values for `C[C@](O)(COc1ccc(C#N)cc1)C(=O)Nc1ccc(C#N)c(C(F)(F)F)c1` are “inactive” and “inactive”.
For `CC(=O)O[C@@]12CO[C@H]1C[C@H](O)[C@@]1(C)C(=O)[C@H](O)C3=C(C)[C@@H](O)C[C@@](O)([C@@H](OC(=O)c4ccccc4)[C@@H]21)C3(C)C` the same measures were “inactive” and “inactive”.
With `CCCCCC[C@H]1C(=O)O[C@H](C)[C@H](NC(=O)c2cccc(NC=O)c2O)C(=O)O[C@@H](C)[C@@H]1OC(=O)CC(C)C`, the result in experiment [2] was inactive. Also, the Potency result in experiment [3] was “inactive”.
Turning to `C=CCON=C(C[C@H]1O[C@@H]2O[C@]3(C)CC[C@@H]4[C@H](C)CC[C@@H]([C@H]1C)[C@@]24OO3)[C@H]1O[C@@H]2O[C@]3(C)CC[C@H]4[C@H](C)CC[C@@H]([C@@H]1C)[C@@]24OO3`, the outcome in experiment [2] was inactive. The Potency result in experiment [3] was “inactive”.
In the case of `CN(C)NC(=O)CCC(=O)O`, the outcome in experiment [2] was inactive. The Potency result in experiment [3] was “inactive”.
For `O=[N+]([O-])c1ncc[nH]1`, the outcome in experiment [2] was inactive. In addition, the Potency entry in experiment [3] was “inactive”.
Turning to `CC(O)=C(C#N)C(=O)Nc1cc(Br)ccc1Br`, in experiment [2], the result was inactive. In addition, in experiment [3], the Potency result is “inactive”.
For `C[C@]12CC[C@H]3[C@@H](CCC4=CC(=O)CC[C@@]43C)[C@H]1CC[C@H]2OC(=O)CCC1CCCC1`, the result in experiment [2] was inactive. For the same compound, the Potency result in experiment [3] was “inactive”.
Turning to `C=C[C@@H]1CN2CCC1C[C@H]2[C@H](O)c1ccnc2ccccc12` (stereo partly drawn), the outcome in experiment [2] was inactive. In experiment [3], the Potency result was “inactive”.
As to `CCOP(=O)(OCC)C(C)NC(=O)N(CCCl)N=O` (stereo not drawn), the outcome in experiment [2] was inactive. Further, the Potency entry in experiment [3] was “inactive”.
Take `Clc1ccccc1C(c1ccccc1)(c1ccccc1)n1cccn1`: the result in experiment [2] was inactive. Besides, in experiment [3], the Potency result was “inactive”.
